Consider 20 compounds from PubChem BioAssay (NCATS).

Assay [1] addresses Glutathione peroxidase 1 (Homo sapiens) (UniProt P07203). In words: Primary qHTS Assay for Inhibitors of Recombinant Selenoprotein Glutathione Peroxidase 1 (GPX1) (AID 1845191). Further: nearly all actives have a fitted effect of over 65% in size. On activity, negative = inhibition: on the % scale 0 is the no-effect control and ±100 the full control effect. The procedure, abridged:
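10 nM GPX1 + cpd, 30 min RT; start w/ 1 mM GSH, 0.5 mM cumene hydroperoxide, 0.5 mM NADPH, 100 nM GR, 0.01% BSA; buffer 50 mM Tris-HCl pH 7.5, 2 mM EDTA, 150 mM NaCl; Fl 340/450, 0 & 15 min.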
For orientation: In qHTS, concentration-response curves come from the screen itself.

Assay [2] concerns the target Phospholipid hydroperoxide glutathione peroxidase GPX4 (Homo sapiens) (UniProt P36969). The assay can be described thus: Primary qHTS Assay for Inhibitors of Recombinant Selenoprotein Glutathione Peroxidase 4 (GPX4) (AID 1845192). Further: nearly all actives have a fitted effect of over 65% in size. On activity change, negative = inhibition: series mostly up to about 50 µM; on the % scale 0 is the no-effect control and ±100 the full control effect. The procedure, abridged:
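NADPH consumption, followed by fluorescence at 340/450 nm between 0 and 15 min, reports GPX4 activity via coupled glutathione reductase (100 nM). Enzyme 200 nM was pre-exposed to compound 30 min; 0.5 mM cumene hydroperoxide and 1 mM GSH served as substrates.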

Assay [3] concerns the target Luciferin 4-monooxygenase (Photinus pyralis) (UniProt P08659). The assay can be described thus: Primary firefly luciferase (FLuc) qHTS assay for identification of artifact compounds. (AID 1845220). Further: nearly all actives have a fitted effect of over 60% in size.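 On activity change, negative = inhibition: series mostly up to about 54 µM; plate controls were DMSO vehicle for no effect and no enzyme for full effect.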 The procedure, abridged:
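Compounds sat 15 min at room temperature with 10 uM luciferin and 10 uM ATP (pH 7.6 Tris acetate). Firefly luciferase (10 nM final) was then added, and luminescence was read 5 min later. Data normalized to no-enzyme and DMSO controls were Hill-fitted.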

Assay [4] in a line: Primary fluorescence-based thiol-reactive (MSTI) qHTS assay for identification of artifact compounds. (AID 1845221). Further: nearly all actives have a fitted effect of over 65% in size. Further: potency means the concentration at half of the fitted maximal effect.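 On activity change, negative = thiol reactive: series mostly up to about 54 µM; thiol-reactive compounds lower the probe fluorescence signal.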 The procedure, abridged:
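Compounds were incubated 1 h at room temperature in the dark with the MSTI probe (4 uM) in PBS pH 7.4, 2% DMSO. Signals were normalized between Acetyl-MSTI and MSTI.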

For assay [5], the system named is Nanoluciferase (engineered Oplophorus gracilirostris luciferase). In words: Primary Nanoluciferase (NLuc) qHTS assay for identification of artifact compounds. (AID 1845222).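 Further: series mostly up to about 54 µM; 0% = DMSO and -100% = no enzyme.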 The procedure, abridged:
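Luminescence from secreted NLuc (filtered, 1:55-diluted S16 cell medium) read 5 min after Nano-Glo substrate; compounds preincubated 15 min, RT. Hill fits of inhibition normalized to DMSO and no-enzyme.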

Assay [6] in a line: Primary redox qHTS assay for identification of artifact compounds. (AID 1845223).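 Further: 0% = DMSO and 100% = reference compound.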 The method in brief: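 Amplex Red (25 uM) and HRP (250 mU/mL) in HBSS, with compounds for 15 min, then 250 uM DTT for 30 min, room temperature, dark. Fluorescence 525/598 nm read; normalized to DMSO and 10 uM DA3003; Hill fit.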

Each structure is given as a SMILES string. A number with no mark means an inactive call. Inconclusive results are not listed. Calls of active or inactive are those of the source. The call rests on the fitted dose curve; in most records, active means well fitted curve in the direction sought with a large enough effect; inconclusive means small, poorly fitted or top-dose-only effect, or another doubt; inactive means no such curve, though single readings can be large; an effect the other way counts as inactive or inconclusive.

Phospholipid hydroperoxide glutathione peroxidase GPX4 (Homo sapiens), sequence (P36969 whole entry, looked up): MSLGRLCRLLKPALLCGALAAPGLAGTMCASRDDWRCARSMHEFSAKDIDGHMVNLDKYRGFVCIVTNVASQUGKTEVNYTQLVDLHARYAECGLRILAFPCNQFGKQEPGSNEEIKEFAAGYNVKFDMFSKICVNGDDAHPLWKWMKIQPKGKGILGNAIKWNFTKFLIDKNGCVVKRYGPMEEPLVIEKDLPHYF
Glutathione peroxidase 1 (Homo sapiens), sequence (P07203 whole entry, looked up): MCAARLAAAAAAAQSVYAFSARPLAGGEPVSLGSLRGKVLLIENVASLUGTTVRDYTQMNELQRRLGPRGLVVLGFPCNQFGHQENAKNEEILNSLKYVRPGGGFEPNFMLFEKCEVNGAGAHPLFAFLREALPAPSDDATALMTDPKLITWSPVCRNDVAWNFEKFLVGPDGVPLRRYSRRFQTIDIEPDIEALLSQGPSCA

In the case of `C=C1CC[C@@H]2[C@@](C)(CO[C@@H]3O[C@H](CO)C(O)[C@H](O)C3O)[C@H](O)CC[C@@]2(C)[C@@H]1CC/C(C)=C/CO` (stereo not given in full), the Potency result in assay [1] and in assay [2] was “inactive” each time. Further, the activity change, negative = inhibition in assay [3] was -1.11% [at 11.6 µM]. Moreover, in assay [4], the activity change, negative = thiol reactive was 21.9% [at 11.5 µM]. Besides, the activity, negative = inhibition in assay [5] was 2.18% [at 11.6 µM]. In assay [6], the redox activity (% of DA3003) is 11.9% [at 11.5 µM].
Take `CC[C@H](NC(=O)[C@H](CS(=O)(=O)CC1CC1)N[C@@H](c1ccc(F)cc1)C(F)(F)F)C(=O)C(=O)NC1CC1`: the Potency result in assay [1], in assay [2], in assay [3], in assay [4], in assay [5] and in assay [6] was “inactive” throughout.
Take `CC1(C)CCC(C)(C)c2cc(C3(c4ccc(C(=O)O)cc4)OCCO3)ccc21`: the Potency result in assay [1], in assay [2], in assay [3], in assay [4], in assay [5] and in assay [6] was “inactive” in each case.
As for `CCC(C)C(=O)OC1CC(C)C=C2C=CC(C)C(CCC(O)CC(O)CC(=O)O)C21` (stereo not given), the Potency result in assay [1], in assay [2], in assay [3], in assay [4], in assay [5] and in assay [6] was “inactive” in each case.
Take `CCOc1cc(C)c(Cl)cc1S(=O)(=O)n1cnc2ccccc21`: the Potency result in assay [1], in assay [2], in assay [3], in assay [4], in assay [5] and in assay [6] was “inactive” throughout.
Turning to `Cc1nc(NC(=O)N2CCCC2C(N)=O)sc1-c1csc(C(C)(C)C)n1` (stereo not given), the Potency result in assay [1], in assay [2], in assay [3], in assay [4], in assay [5] and in assay [6] was “inactive” each time.
With `COC(=O)C1=CO[C@@H](O[C@@H]2O[C@H](CO)[C@@H](O)[C@H](O)[C@H]2O)[C@@H]2C(COC(C)=O)=C[C@H](O)[C@H]12`, the Potency result in assay [1], in assay [2], in assay [3], in assay [4], in assay [5] and in assay [6] was “inactive” throughout.
For the compound `N[C@H]1Cc2ccccc2N(O)C1=O`, the Potency result in assay [1], in assay [2], in assay [3], in assay [4], in assay [5] and in assay [6] was “inactive” in each case.
As for `NC(=O)c1cccc(-c2cc(OC(=O)NC3CCCCC3)ccc2O)c1`, the Potency entry in assay [1], in assay [2], in assay [3], in assay [4], in assay [5] and in assay [6] was “inactive” each time.
For `Cc1[nH]nc(C(F)(F)F)c1Cc1sc2c(c1C(=O)N1C[C@](C)(O)CO1)c(=O)n(C)c(=O)n2C(C)C`, the Potency result in assay [1], in assay [2], in assay [3], in assay [4], in assay [5] and in assay [6] was “inactive” throughout.
For `CN1CCN(C2CCC(n3cc(-c4ccc(Oc5ccccc5)cc4)c4c(N)ncnc43)CC2)CC1` (stereo not given), the Potency result in assay [1], in assay [2], in assay [3], in assay [4], in assay [5] and in assay [6] was “inactive” each time.
Consider `C=CC(C)(CC/C=C(\C)C(=O)OC)OC1OC(COC(=O)CC(C)(O)CC(=O)O)C(OC2OC(CO)C(O)C(O)C2O)C(O)C1O` (stereo not given), for which the Potency result in assay [1], in assay [2], in assay [3], in assay [4], in assay [5] and in assay [6] was “inactive” each time.
Take `O=c1[nH]ccc2cc(OC3CCNCC3)ccc12`: the Potency entry in assay [1], in assay [2], in assay [3], in assay [4], in assay [5] and in assay [6] was “inactive” throughout.
In the case of `CC1(C)CC[C@]2(C(=O)O[C@@H]3O[C@H](CO)[C@@H](O)[C@H](O)[C@H]3O)CC[C@]3(C)C(=CCC4[C@@]5(C)CC[C@H](O[C@@H]6O[C@H](C(=O)O)[C@@H](O)[C@H](O)[C@H]6O)C(C)(C)C5CC[C@]43C)C2C1` (stereo not given in full), the Potency result in assay [1] and in assay [2] was “inactive” in each case. In addition, the activity change, negative = inhibition in assay [3] is 0.101% [at 11.6 µM]. Further, the activity change, negative = thiol reactive in assay [4] is 258% [at 11.5 µM]. For the same compound, the activity, negative = inhibition in assay [5] was 3.65% [at 11.6 µM]. The redox activity (% of DA3003) in assay [6] was 15.1% [at 11.5 µM].
Turning to `CC1(C)CC[C@]2(C(=O)O[C@@H]3O[C@H](CO)[C@@H](O)[C@H](O)[C@H]3O)CC[C@]3(C)C(=CCC4[C@@]5(C)C[C@@H](O)[C@H](O)[C@](C)(C=O)C5CC[C@]43C)[C@@H]2[C@@H]1O` (stereo not given in full), the Potency entry in assay [1], in assay [2], in assay [3], in assay [5] and in assay [6] was “inactive” in each case. In assay [4], the Potency was 3.98 µM (active).
`CC(C)(C)Nc1nc2cc(Cl)c(Cl)cc2nc1S(C)(=O)=O`: the Potency entry in assay [1], in assay [2], in assay [3], in assay [4], in assay [5] and in assay [6] was “inactive” each time.
On to `CC(C)CCC(=O)CC1c2ccccc2C(=O)N1c1ccc2ccc(Cl)nc2n1` (stereo not given), for which the Potency result in assay [1], in assay [2], in assay [3], in assay [4], in assay [5] and in assay [6] was “inactive” throughout.
Consider `C=C1[C@H](OC(C)=O)[C@H]2[C@@H](OC(C)=O)[C@](C)(OC(C)=O)C[C@]2(OC(C)=O)C(=O)[C@H](C)/C=C/C(C)(C)C(=O)[C@H](OC(=O)C(C)C)[C@H]1OC(C)=O`, for which the Potency result in assay [1], in assay [2], in assay [3], in assay [4], in assay [5] and in assay [6] was “inactive” in each case.
For `CC1=C(CCC(C)CC(=O)O)[C@@]2(C)CCCC(C)(C)C2CC1=O` (stereo not given in full), the Potency entry in assay [1], in assay [2], in assay [3], in assay [4], in assay [5] and in assay [6] was “inactive” throughout.
For the compound `Cc1[nH]c2ccccc2c1CCNC(=O)c1ccccc1F`, the Potency result in assay [1], in assay [2], in assay [3], in assay [5] and in assay [6] was “inactive” in each case. Further, in assay [4], the Potency is 4.23 µM (active).
